KCNQ2 block = inhibitors of rat KCNQ2 potassium channel; O88943; CHO-K1 KCNQ2, FluxOR thallium flux, 20 min; stronger effect = lower value; B-score at 10 µM; 1.1% of 310,000 active; AID 2156;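 active means fluorescence ratio B-score at most minus 3 library SDs, with starting brightness B-score within 2 library SDs, cut at about -5.5 in these data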
Target sequence (O88943 whole entry, looked up): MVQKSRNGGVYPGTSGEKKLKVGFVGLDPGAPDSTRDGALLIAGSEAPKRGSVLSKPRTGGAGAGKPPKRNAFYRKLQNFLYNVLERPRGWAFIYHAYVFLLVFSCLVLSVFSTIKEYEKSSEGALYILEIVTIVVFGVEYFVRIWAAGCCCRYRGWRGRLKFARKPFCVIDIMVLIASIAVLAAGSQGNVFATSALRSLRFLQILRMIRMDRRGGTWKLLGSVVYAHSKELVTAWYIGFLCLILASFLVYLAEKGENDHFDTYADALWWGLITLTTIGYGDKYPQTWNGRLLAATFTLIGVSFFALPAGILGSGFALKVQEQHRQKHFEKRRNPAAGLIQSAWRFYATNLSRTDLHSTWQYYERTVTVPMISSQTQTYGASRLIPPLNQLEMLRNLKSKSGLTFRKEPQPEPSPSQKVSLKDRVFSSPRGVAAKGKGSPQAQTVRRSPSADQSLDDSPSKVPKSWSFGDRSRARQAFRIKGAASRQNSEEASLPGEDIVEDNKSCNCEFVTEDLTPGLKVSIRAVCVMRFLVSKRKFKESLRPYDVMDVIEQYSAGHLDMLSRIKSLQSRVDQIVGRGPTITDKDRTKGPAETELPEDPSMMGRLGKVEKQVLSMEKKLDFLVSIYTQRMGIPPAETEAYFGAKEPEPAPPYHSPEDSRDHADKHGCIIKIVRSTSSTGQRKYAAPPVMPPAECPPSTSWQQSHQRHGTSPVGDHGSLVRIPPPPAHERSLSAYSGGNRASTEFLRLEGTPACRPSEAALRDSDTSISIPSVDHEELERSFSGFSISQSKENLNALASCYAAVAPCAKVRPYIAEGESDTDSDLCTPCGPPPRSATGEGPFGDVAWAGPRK
KCNQ2 enhance = potentiators of rat KCNQ2 potassium channel | AID 2239 | CHO-K1 KCNQ2, FluxOR thallium flux fluorescence; stronger effect = higher value | 0.54% of 310,000 active | B-score at 10 µM;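 active means fluorescence ratio B-score at least 3 SD of library B-scores, with initial fluorescence B-score within 3 of them, cut at about 5.3 in these data; same plate scores as AID 2156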;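 further: B-score of peak minus minimum over baseline fluorescence ratio after K+ and Tl+ stimulus; positive B-score means potentiation of KCNQ2 with more thallium influx and brighter signal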
Kir21 conf inh = confirmation of mouse Kir2.1 potassium channel inhibitors; shares compounds with KCNQ2 enhance; Kir2.1-expressing cells, FluxOR thallium flux fluorescence; stronger effect = lower value; Tl flux remaining, % of negative control (stronger effect = lower value), % at 10 µM; 41% of 2,300 active; AID 2032;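 active means Primary-screen hit whose thallium flux fell at least 3 control SD below untreated wells in both duplicates, with normal baseline fluorescence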;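 further: 0% = blank wells without stimulus and 100% = stimulated no-compound controls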
HEK293 ctr = alters thallium flux in parental HEK293 cells, Kir2.1 counter-screen; shares compounds with KCNQ2 enhance; FluxOR thallium flux fluorescence; 0% = unstimulated blank wells; FluxOR signal as % of negative control (100 = no effect), % at 10 µM; 19% of 2,300 active;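 active means dye signal at least 3 control SD above or below untreated wells in both duplicates, raw fluorescence within 3, either direction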;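 further: percent is based on the flux ratio of peak minus minimum fluorescence over baseline F0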
CHO-K1 ctr = counter-screen for KCNQ2 potentiators: effect in parental CHO-K1 cells; shares compounds with KCNQ2 enhance; FluxOR thallium flux fluorescence; zero = vehicle mean+3SD, 100% = vehicle-minus-blank window; activity increase over 3SD of controls, % at 10 µM; 43% of 1,200 active; AID 2282;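 active means signal rise of at least 3 SD above the untreated control mean, in both duplicate wells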;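 further: counter screen of KCNQ2 potentiator hits so any rise reflects channel-independent effects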
KCNQ1 pot spec = tests whether KCNQ2 potentiators also act on human KCNQ1. 28% of 1,200 active. shares compounds with KCNQ2 enhance. CHO KCNQ1 stable, FluxOR thallium flux fluorescence; beyond 3SD, as % of vehicle-control signal. activation over 3SD threshold, % at 10 µM;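 active means fluorescence ratio rise of at least 3 SD of vehicle wells above their mean, in both replicate wells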;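 further: 0% = vehicle mean plus 3 SD and 100% = vehicle minus unstimulated blank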
KCNQ2 pot conf = confirmation of rat KCNQ2 potassium channel potentiators; shares compounds with KCNQ2 enhance; CHO-KCNQ2 cells, FluxOR thallium flux fluorescence; potentiation, less the hit threshold, % at 10 µM; 68% of 1,200 active; AID 2287;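 active means fluorescence ratio rising 3 SD or more over the vehicle control mean in both replicates, plus primary screen hit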;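 further: peak minus minimum thallium fluorescence divided by baseline after K/Tl stimulus; 0% = vehicle mean plus 3 SD and 100% = vehicle minus unstimulated blank difference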
Kir21 spec = mouse Kir2.1 off-target activity of KCNQ2 potentiators. shares compounds with KCNQ2 enhance. HEK293 Kir2.1, FluxOR thallium flux fluorescence. activity over 3SD threshold, % at 10 µM. 2% of 1,200 active. AID 2345;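 active means fluorescence ratio rise of at least 3 SD above the vehicle-control mean, seen in both replicates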;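 further: 0% = vehicle mean plus 3 SD and 100% = vehicle minus no-stimulus blank window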
KCNQ2 W236L pot = KCNQ2 potentiators acting on retigabine-insensitive rat KCNQ2 W236L mutant. current increase over 3SD of negative controls (%), stronger effect = higher value, % at 25 µM. shares compounds with KCNQ2 enhance. 10% of 940 active. CHO KCNQ2-W236L, automated patch clamp current;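 active means current increase at least 3 SD of the untreated controls above them in both duplicate recordings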
Active calls of the source: *; i = inactive; / = not tested or not shown. Hits are enriched below; roughly 1.6% of the tested compounds scored in any of these assays.

SMILES	KCNQ2 block	KCNQ2 enhance	Kir21 conf inh	HEK293 ctr	others
OCCCNCc1ccc(N(c2ccccc2)c2ccccc2)cc1	i	/	23%*	i
CCOc1ccc(NC(=O)c2ccco2)cc1	i	1.8	/	/
O=S(=O)(c1ccc(F)cc1)N1CCCc2ccccc21	i	/	71%*	i
O=C(CSCc1cnn(-c2ccccc2)c1-n1cccc1)NCc1cccs1	i	/	i	i
S=c1[nH]cnc2sc(-c3ccccc3)cc12	i	24*	i	i	CHO-K1 ctr=-1;KCNQ1 pot spec=-7;KCNQ2 pot conf=70*;Kir21 spec=-15;KCNQ2 W236L pot=i
COCCN1C(=O)N(c2cccc(C)c2)C(=O)C1CC(=O)Nc1cc(OC)cc(OC)c1 (centres undefined)	i	/	/	/
Cc1c(N2CCCC2)cc2c(c1NC(=O)c1ccccc1Cl)C(C)(C)CC2(C)C	i	/	/	/
C=CCn1c(=S)[nH]c2scc(-c3cccs3)c2c1=O	i	25*	i	512%*	CHO-K1 ctr=12*;KCNQ1 pot spec=-13;KCNQ2 pot conf=106*;Kir21 spec=-3;KCNQ2 W236L pot=i
COc1ccc(-c2csc(NC(=S)NC(=O)c3cccs3)n2)cc1Br	i	7.1*	i	70%*	CHO-K1 ctr=-5;KCNQ1 pot spec=-16;KCNQ2 pot conf=-2;Kir21 spec=-35
O=C(O)C1(S(=O)(=O)CCC(F)=C(F)F)CC1	i	/	/	/
CCc1c(C)c2ccc(OCC(=O)NCC3CCC(C(=O)O)CC3)c(C)c2oc1=O (centres undefined)	i	/	/	/
O=C(c1ccccc1)c1ccc(OCC(O)CNCc2cccc(Cl)c2)cc1 (centres undefined)	i	/	48%*	i
Cc1cc(C)c(OC2(c3ccccc3)OC(=O)c3ccccc32)c(C)c1 (centres undefined)	i	/	/	/
c1csc(C(c2nnnn2C2CCCCC2)N2CCCC3(CCCCC3)C2)c1 (centres undefined)	i	/	/	/
COc1ccc(Nc2nc(NCC3CCCO3)c3ccccc3n2)c(OC)c1 (centres undefined)	i	/	30%*	i
O=C(CCC(=O)N1CCN(S(=O)(=O)c2ccc(Cl)cc2)CC1)Nc1ccc(Cl)cc1Cl	i	0.1	/	/
O=c1c2cc(Cl)ccc2nc(-c2ccc([N+](=O)[O-])cc2)n1O	i	9.7*	i	308%*	CHO-K1 ctr=-9;KCNQ1 pot spec=-18;KCNQ2 pot conf=42*;Kir21 spec=-25;KCNQ2 W236L pot=i
COc1ccc2nc(/N=C\N(C)C)sc2c1	i	/	/	/
O=C(O)c1cc(-n2[nH]c(=O)c3ccccc3c2=O)ccc1Cl	i	/	/	/
COCCCNCCCOc1ccc(C(C)(C)c2ccccc2)cc1	i	0.52	/	/
C=CCn1c(SCc2cccc(C#N)c2)nnc1-c1ccccc1O	i	0.25	52%*	i
Cc1ccc2nc(CCCc3nc4ccc(C)cc4[nH]3)[nH]c2c1	i	/	70%*	i
Cc1ccc(NC(=O)NNC(=O)COc2ccc(Cl)cc2)cc1	i	0.66	/	/
CC1(C)CC(=O)C(C(C2=C(O)CC(C)(C)CC2=O)c2ccco2)C(=O)C1 (centres undefined)	i	5.4*	i	i	CHO-K1 ctr=135*;KCNQ1 pot spec=-10;KCNQ2 pot conf=42*;Kir21 spec=-44;KCNQ2 W236L pot=i
COc1ccc(C(NC(=O)CN2CCCCCC2)c2ccc(OC)cc2)cc1	i	/	/	/
SMILES	KCNQ2 block	KCNQ2 enhance	Kir21 conf inh	HEK293 ctr	others
COc1cccc(CNC(=O)CCCn2nc(C)c3c(C)n(-c4ccc(C)cc4)nc3c2=O)c1OC	i	/	/	/
O=C(NC1CC(=O)N(c2ccc3c(c2)OCCO3)C1)N1CCC(O)CC1 (centres undefined)	i	0.14	/	/
CCc1nnc(NC(=O)c2nc(S(=O)(=O)Cc3cccc(C)c3)ncc2Cl)s1	i	18*	/	/	CHO-K1 ctr=5.0*;KCNQ1 pot spec=-1;KCNQ2 pot conf=64*;Kir21 spec=-57;KCNQ2 W236L pot=19%*
Nc1cc(N2CCCCC2)c(Cl)cc1[N+](=O)[O-]	i	9.2*	i	i	CHO-K1 ctr=139*;KCNQ1 pot spec=-17;KCNQ2 pot conf=45*;Kir21 spec=-27;KCNQ2 W236L pot=28%*
CC(C)n1nc(C(=O)N2CCN(S(=O)(=O)c3cccs3)CC2)c2ccccc2c1=O	i	0.14	/	/
CCn1c2ccccc2c2cc(NC(=O)CNCC3CCCO3)ccc21 (centres undefined)	i	1.9	48%*	i
COc1ccc(-c2[nH]ncc2CNC(C)CCn2cccn2)cc1F (centres undefined)	i	1.8	/	/
O=C(Nc1ccc(S(=O)(=O)Nc2nccs2)cc1)c1c(F)c(F)c(F)c(F)c1F	i	/	/	/
CC(C)Cc1ccc(C(C)C(N)=NCCc2ccccc2)cc1 (centres undefined)	i	/	i	i
COc1cccc(/C(C)=N/NS(=O)(=O)c2ccc(Cl)cc2)c1	i	1	/	/
CCn1cc(CN2CCC(n3nccc3NC(=O)c3ccccc3C)CC2)c(C)n1	i	/	/	/
C=CCOc1c(Br)cc(CNc2ccc(NC(=O)CCC)cc2)cc1OCC	i	18*	i	i	CHO-K1 ctr=-13;KCNQ1 pot spec=80*;KCNQ2 pot conf=32*;Kir21 spec=-33;KCNQ2 W236L pot=i
Cc1cccnc1NC(=O)CCNC(=O)c1ccc(Cl)cc1	i	0.18	/	/
CC(Sc1nc2ccccc2c(=O)n1C)C(=O)N(C)C1CCCCC1 (centres undefined)	i	0.76	/	/
CCCN1CCC(NC(=S)Nc2cccc(Cl)c2Cl)CC1	i	2.2	/	/
COc1ccc(CCN2CCCC(CN(C)Cc3cc(OC)c(OC)c(OC)c3)C2)cc1 (centres undefined)	i	0.93	/	/
C=CCn1c(NCc2ccc(OC)cc2O)nc2ccccc21	i	/	/	/
COc1ccc(S(=O)(=O)Nc2ccc(N3CCOCC3)cc2)cc1	i	0.52	/	/
COc1cc(C(=O)NC(C)c2ccc3ccccc3c2)cc(Cl)c1O (centres undefined)	i	0.07	/	/
c1ccc(CN2CCN(CCOCCOc3cccc4ccccc34)CC2)cc1	i	/	19%*	i
CCCSc1nc(N2CCOCC2)c2c(c1C#N)CC(C)(C)SC2	i	1.1	/	/
COc1cccc(N2CCN(C(=O)C3CCN(S(=O)(=O)c4cccs4)CC3)CC2)c1	i	1.8	/	/
COc1cccc(N2CCN(C(=O)c3cccc(NC4=NC5CS(=O)(=O)CC5S4)c3)CC2)c1 (centres undefined)	i	/	/	/
CC(NC(=O)Cc1ccc(S(=O)(=O)N2CCOCC2)s1)c1ccc(Cl)c(Cl)c1 (centres undefined)	i	1.2	/	/
CCN(Cc1ccccc1)Cc1nnnn1Cc1ccccc1	i	/	38%*	69%*
CCN(CC)c1ccc(/C=N/N2CCN(Cc3ccccc3Cl)CC2)c(O)c1	i	/	/	/
Cc1ccc(-n2ccnc(SCC(=O)NC3CCCCC3)c2=O)cc1F	i	0.49	/	/
CCCCOc1cccc(C2/C(=C(/O)c3ccc4c(c3)CC(C)O4)C(=O)C(=O)N2CCN2CCOCC2)c1 (centres undefined)	i	/	/	/
